Reference: PubChem BioAssay (NCATS)
Values joined by “and” are separate entries in the source; they are usually repeats but may differ in a detail not shown here. Identical values can stand only once. Values without a mark were called inactive. Records with an inconclusive call do not appear. A call without a number means that no potency is given here. Active and inactive are the calls of the source. Unless noted, calls come from the whole dose curve.

Assays:
[1] = target: Bile acid receptor (Homo sapiens) (UniProt Q96RI1); test: qHTS assay for small molecule antagonists of farnesoid X receptor signaling (AID 588526)
Sequence of Bile acid receptor (Homo sapiens) (Q96RI1 whole entry, looked up): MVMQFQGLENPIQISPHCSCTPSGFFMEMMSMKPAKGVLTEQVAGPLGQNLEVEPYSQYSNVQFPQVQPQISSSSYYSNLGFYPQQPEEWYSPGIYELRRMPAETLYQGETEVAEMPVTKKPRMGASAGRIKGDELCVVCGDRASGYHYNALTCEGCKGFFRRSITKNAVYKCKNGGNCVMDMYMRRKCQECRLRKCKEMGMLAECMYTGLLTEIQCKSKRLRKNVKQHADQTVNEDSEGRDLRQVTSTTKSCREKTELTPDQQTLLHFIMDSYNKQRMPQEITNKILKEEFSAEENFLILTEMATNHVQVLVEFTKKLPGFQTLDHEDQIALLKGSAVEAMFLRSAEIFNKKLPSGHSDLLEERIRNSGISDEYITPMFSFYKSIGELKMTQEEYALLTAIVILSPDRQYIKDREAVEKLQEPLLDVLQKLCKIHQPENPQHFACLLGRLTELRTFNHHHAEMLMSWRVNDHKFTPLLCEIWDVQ
In short: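 Antagonist mode: titrated compounds tested against chenodeoxycholic acid stimulation (normalized to 50 uM CDCA and DMSO) in GeneBLAzer HEK293T cells for 16 h. Beta-lactamase read by CCF4 fluorescence; IC50 from Hill fits.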

[2] = target: Peroxisome proliferator-activated receptor gamma (Homo sapiens) (UniProt P37231); test: qHTS assay for small molecule antagonists of peroxisome proliferator-activated receptor gamma signaling (AID 588537; active = well fitted inhibition curve with a large enough effect in the signal ratio, with a control signal flat, not every such curve was filed as active; the % refers to the signal ratio; note: potency is the fitted concentration of half-maximal effect)
Sequence of Peroxisome proliferator-activated receptor gamma (Homo sapiens) (P37231 whole entry, looked up): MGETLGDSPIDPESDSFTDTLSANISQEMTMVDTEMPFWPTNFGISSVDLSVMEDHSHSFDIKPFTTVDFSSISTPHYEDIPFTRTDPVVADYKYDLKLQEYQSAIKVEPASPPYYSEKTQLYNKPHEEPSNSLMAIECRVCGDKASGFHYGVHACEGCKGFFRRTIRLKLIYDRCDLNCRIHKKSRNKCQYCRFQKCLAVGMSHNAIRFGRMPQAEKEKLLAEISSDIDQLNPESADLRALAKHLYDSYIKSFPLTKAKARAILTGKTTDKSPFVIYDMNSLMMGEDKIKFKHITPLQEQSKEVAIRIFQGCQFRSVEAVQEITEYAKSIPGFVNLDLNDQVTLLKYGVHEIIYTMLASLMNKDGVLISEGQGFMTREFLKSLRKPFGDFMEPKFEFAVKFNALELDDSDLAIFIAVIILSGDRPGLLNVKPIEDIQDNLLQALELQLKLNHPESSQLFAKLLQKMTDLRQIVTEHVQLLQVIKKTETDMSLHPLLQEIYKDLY
In short: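 Read-out: CCF4 fluorescence (ex 405, em 460/530 nm) after 2 h at RT. Cells were HEK293 carrying a UAS-bla reporter and treated 16 h at 37 C with compound plus rosiglitazone (50 nM final). Normalized to rosiglitazone and DMSO.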

[3] = qHTS assay to identify small molecules that stimulate interleukin-8 (IL-8) secretion (AID 651758; active = well fitted activation curve with a large enough effect in the signal ratio; the % refers to the signal ratio)
In short: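 Compounds are added to THP-1 cells (2000 per well) and left 16 hrs at 37 C. A labeled anti-IL-8 antibody pair is then added, and IL-8 secretion is measured by time-resolved FRET after 1-3 hrs at room temperature.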

[4] = target: Androgen receptor (Homo sapiens) (UniProt P10275); test: qHTS assay for small molecule agonists of androgen receptor signaling (AID 588515; active = well fitted curve in the direction sought with a large enough effect in the signal ratio, with a control signal flat; the % refers to the signal ratio); conditions: AR-UAS-bla HEK293, beta-lactamase ratio, agonist 16 h; active compounds read high
Sequence of Androgen receptor (Homo sapiens) (P10275 whole entry, looked up): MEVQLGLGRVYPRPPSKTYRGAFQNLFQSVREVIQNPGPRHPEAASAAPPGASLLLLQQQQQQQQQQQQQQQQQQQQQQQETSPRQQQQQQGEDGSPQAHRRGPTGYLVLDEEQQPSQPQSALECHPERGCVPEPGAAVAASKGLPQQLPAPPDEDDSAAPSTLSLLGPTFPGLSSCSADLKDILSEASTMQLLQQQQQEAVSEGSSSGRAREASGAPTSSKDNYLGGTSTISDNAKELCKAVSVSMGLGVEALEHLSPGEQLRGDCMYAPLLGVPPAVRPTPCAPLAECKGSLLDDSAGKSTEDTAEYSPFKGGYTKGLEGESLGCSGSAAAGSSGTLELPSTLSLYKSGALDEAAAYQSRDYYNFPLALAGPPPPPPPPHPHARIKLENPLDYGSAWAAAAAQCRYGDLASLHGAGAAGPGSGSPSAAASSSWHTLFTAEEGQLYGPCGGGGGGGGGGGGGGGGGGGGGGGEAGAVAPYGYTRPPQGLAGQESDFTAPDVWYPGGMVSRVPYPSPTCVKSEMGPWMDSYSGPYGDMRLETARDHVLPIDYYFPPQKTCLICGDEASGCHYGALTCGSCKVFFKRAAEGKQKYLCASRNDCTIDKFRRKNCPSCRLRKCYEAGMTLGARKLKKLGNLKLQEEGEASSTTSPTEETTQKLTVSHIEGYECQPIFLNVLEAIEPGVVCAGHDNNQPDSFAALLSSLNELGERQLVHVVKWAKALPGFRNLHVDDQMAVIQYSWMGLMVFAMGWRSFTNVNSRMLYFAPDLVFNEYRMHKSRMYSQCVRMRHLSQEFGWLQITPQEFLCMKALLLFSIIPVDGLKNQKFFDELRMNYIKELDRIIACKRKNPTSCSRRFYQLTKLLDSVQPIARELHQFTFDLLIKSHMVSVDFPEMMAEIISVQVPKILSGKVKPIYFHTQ
In short: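 Stimulation of an AR-responsive β-lactamase reporter in GripTite HEK293 cells was measured after 16 h compound exposure at 37 °C, via CCF4 fluorescence after 2 h RT. EC50 from Hill fits, normalized to R1881 at 30 nM.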

[5] = target: Androgen receptor (Homo sapiens) (UniProt P10275); test: qHTS assay for small molecule antagonists of androgen receptor signaling (AID 588516; active = well fitted curve in the direction sought with a large enough effect in the signal ratio, with a control signal flat, not every such curve was filed as active; the % refers to the signal ratio)
In short: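 Compounds tested in titration against 10 nM R1881 in AR-responsive bla reporter HEK 293 cells; CCF4 fluorescence (460/530 nm) after 16 h exposure gave IC50 and efficacy.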

[6] = target: Cytochrome P450 3A4 (Homo sapiens) (UniProt P08684); test: qHTS Assay for Activators of Cytochrome P450 3A4 (AID 885; active = well fitted curve in the direction sought with a large enough effect; an effect the other way counts as inactive or inconclusive; note: nearly all actives have a fitted effect of over 65% in size)
Sequence of Cytochrome P450 3A4 (Homo sapiens) (P08684 whole entry, looked up): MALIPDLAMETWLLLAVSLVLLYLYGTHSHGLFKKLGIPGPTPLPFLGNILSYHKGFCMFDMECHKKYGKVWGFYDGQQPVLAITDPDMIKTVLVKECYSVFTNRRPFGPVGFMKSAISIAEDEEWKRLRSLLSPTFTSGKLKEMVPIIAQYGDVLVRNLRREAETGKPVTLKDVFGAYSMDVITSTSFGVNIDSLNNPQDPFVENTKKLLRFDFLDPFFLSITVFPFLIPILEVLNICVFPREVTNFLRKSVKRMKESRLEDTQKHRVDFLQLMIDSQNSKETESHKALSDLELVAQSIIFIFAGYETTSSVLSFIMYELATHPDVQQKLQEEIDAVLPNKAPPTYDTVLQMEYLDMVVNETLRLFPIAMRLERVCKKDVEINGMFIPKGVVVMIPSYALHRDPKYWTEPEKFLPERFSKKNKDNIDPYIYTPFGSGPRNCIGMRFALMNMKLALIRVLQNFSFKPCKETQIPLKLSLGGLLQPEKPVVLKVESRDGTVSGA
In short: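 Luminescent readout of luciferin formed from 25 uM Luciferin-PPXE (KM level) by 20 nM CYP3A4 in 200 mM KPO4, with 60 min NADPH-driven reaction at room temperature after 10 min compound exposure. Ketoconazole (57 uM) defined 100% inhibition.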

[7] = Confirmation and Secondary Assay for Modulators of Hemoglobin Beta Chain Splicing at IVS2 654 locus (AID 910; active = well fitted curve in the direction sought with a large enough effect; an effect the other way counts as inactive or inconclusive;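 note: HeLa cells stably carrying EGFP split by mutant beta-globin IVS2-654 intron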)
In short: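 HeLa cells stably expressing EGFP interrupted by β-globin IVS2-654 intron, seeded overnight in Opti-MEM/2% FCS, then treated 2 days at 37 °C. Restored splicing read as total peak GFP intensity per well by laser scanning cytometry (488 nm excitation, 500–520 nm emission); 500 nM antisense PNA as control.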

[8] = Confirmation and Secondary Assay for Modulators of Hemoglobin Beta Chain Splicing at IVS2 705 locus (AID 930; active = well fitted curve in the direction sought with a large enough effect; an effect the other way counts as inactive or inconclusive;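 note: HeLa cells stably expressing the EGFP-705 splicing reporter; GFP fluorescence per well restored by corrected splicing of the IVS2-705 intron in EGFP; series mostly up to about 46 µM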)
In short: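 First, HeLa EGFP-705 cells are seeded at 500/well in Optimem with 2% FCS and left overnight. Next, compound or DMSO is added for 2 days. Finally wells are laser-scanned and total peak GFP intensity scored.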

[9] = target: Ubiquitin carboxyl-terminal hydrolase 1 (Homo sapiens) (UniProt O94782); test: Inhibitors of USP1/UAF1: Pilot qHTS (AID 504865; active = well fitted curve in the direction sought with a large enough effect; an effect the other way counts as inactive or inconclusive;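 note: rhodamine fluorescence freed from ubiquitin-rhodamine substrate followed over time; top concentration of the series differs between compounds; nearly all actives have a fitted effect of over 35% in size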)
Sequence of Ubiquitin carboxyl-terminal hydrolase 1 (Homo sapiens) (O94782 whole entry, looked up): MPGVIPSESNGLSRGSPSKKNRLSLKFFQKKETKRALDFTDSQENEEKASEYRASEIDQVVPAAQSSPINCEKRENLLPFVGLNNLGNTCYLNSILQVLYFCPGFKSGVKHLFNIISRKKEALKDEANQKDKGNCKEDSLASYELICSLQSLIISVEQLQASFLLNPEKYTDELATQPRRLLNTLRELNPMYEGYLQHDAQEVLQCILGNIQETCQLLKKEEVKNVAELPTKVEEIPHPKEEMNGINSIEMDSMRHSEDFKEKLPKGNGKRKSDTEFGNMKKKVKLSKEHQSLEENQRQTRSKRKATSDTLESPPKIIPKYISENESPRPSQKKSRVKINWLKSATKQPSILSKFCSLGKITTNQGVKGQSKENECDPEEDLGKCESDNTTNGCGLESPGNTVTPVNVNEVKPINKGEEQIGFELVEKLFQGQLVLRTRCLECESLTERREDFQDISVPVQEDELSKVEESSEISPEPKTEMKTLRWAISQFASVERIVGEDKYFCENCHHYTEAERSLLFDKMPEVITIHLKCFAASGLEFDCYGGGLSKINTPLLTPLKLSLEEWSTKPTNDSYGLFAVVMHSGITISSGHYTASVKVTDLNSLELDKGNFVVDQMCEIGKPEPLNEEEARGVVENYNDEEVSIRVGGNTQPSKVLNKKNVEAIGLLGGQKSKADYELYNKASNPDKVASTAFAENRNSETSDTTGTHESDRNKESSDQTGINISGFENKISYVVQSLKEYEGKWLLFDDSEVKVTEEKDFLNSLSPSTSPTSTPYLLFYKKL
In short: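 Enzyme-free wells gave the negative control, while test wells held 1nM USP1/UAF1 preincubated with compound for 15 min at room temperature. Ub-Rho at 150nM final started the reaction, and fluorescence at 480/540 nm was recorded kinetically.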

O=Cc1ccc2c(c1)OCO2
outcome [1]: inactive

O=Cc1ccc(Cl)cc1Cl
Potency [2]: inactive

c1ccc(C2CO2)cc1 (centres undefined)
Potency [3]: inactive

O=C(O)c1cccc(Cl)c1
outcome [1]: inactive | Potency [3]: inactive

CCCCNC(=O)n1c(NC(=O)OC)nc2ccccc21
activation [4]: -8.05%

N#CCBr
outcome [1]: inactive

O=P(OCCCl)(OCCCl)OCCCl
outcome [1]: inactive | Potency [3]: inactive

Cl/C=C/CCl
Potency [2]: inactive

O=[N+]([O-])c1cccc(O)c1
outcome [1]: inactive

O=C(O)CCl
Potency [2]: inactive

c1ccc2c(c1)CCNC2
Potency [2]: inactive

Nc1ccc([N+](=O)[O-])cc1[N+](=O)[O-]
activation [4]: -5.64% | Potency [2]: inactive | Potency [3]: inactive

N#CC(O)c1ccccc1 (centres undefined)
outcome [1]: inactive | Potency [3]: inactive

O=S(=O)(O)F
outcome [1]: inactive

COC(=O)Nc1nc2ccccc2[nH]1
activation [4]: 10.4% and 9.09% | Potency [2]: inactive

ClC(Cl)(Cl)C(Cl)(Cl)Cl
Potency [3]: inactive

CCCCOC(C)=O
Potency [2]: inactive

CC(C#N)CCC#N (centres undefined)
Potency [3]: inactive

CCCCCCCCCCCOC(=O)c1ccccc1C(=O)OCCCCCCCCCCC
Potency [2]: inactive

Nc1ccc(Cc2ccc(N)c(Cl)c2)cc1Cl
Potency [2]: 39.8 µM (active)

O=[N+]([O-])/C=C/c1ccccc1
outcome [1]: inactive | Potency [2]: inactive

O=[N+]([O-])c1c(Cl)c(Cl)c(Cl)c(Cl)c1Cl
activation [4]: 15.3% and 4.1% | outcome [5]: inactive

CN(C)c1ccc(N(C)C)cc1
Potency [2]: inactive

Cc1cc(N=Nc2ccccc2C)ccc1N
activation [4]: -4.45% | outcome [5]: inactive | Potency [3]: inactive

Cc1ccc2c(c1N)C(=O)c1ccccc1C2=O
outcome [1]: inactive

Cc1cnc[nH]1
activation [4]: -7.55% | outcome [1]: inactive

Oc1c(Cl)c(Cl)cc(Cl)c1Cl
activation [4]: -20.1%

Nc1c(Br)cc([N+](=O)[O-])cc1[N+](=O)[O-]
Potency [6]: inactive | activation [4]: -3.78% | outcome [1]: inactive

O=[N+]([O-])c1ccccc1CCl
outcome [1]: inactive | Potency [2]: inactive

Cc1cc(C)cc(OP(=O)(Oc2cc(C)cc(C)c2)Oc2cc(C)cc(C)c2)c1
Potency [6]: inactive | Potency [2]: inactive

ClCc1ccccn1
Potency [2]: inactive

CC(C)(OOC(C)(C)c1ccccc1)c1ccccc1
activation [4]: 9.96% | outcome [5]: inactive

Nc1cccc2ccccc12
Potency [6]: inactive | Potency [3]: inactive

CCN(N=O)C(N)=O
outcome [1]: inactive | Potency [2]: inactive

COc1cc(-c2ccc(N)c(OC)c2)ccc1N
Potency [6]: inactive | Potency [2]: inactive

COP(=S)(OC)SCn1nnc2ccccc2c1=O
outcome [7]: inactive | outcome [8]: inactive | Potency [9]: inactive | activation [4]: -9.55% and -1.17%

C/C=C/C=O
Potency [2]: inactive

CC(C)(COCC1CO1)COCC1CO1 (centres undefined)
outcome [1]: inactive | Potency [3]: inactive

C(CCOCC1CO1)COCC1CO1 (centres undefined)
outcome [1]: inactive

CCCC[N+](=O)[O-]
outcome [1]: inactive

CCCCC(CC)COC(=O)c1ccc(C(=O)OCC(CC)CCCC)c(C(=O)OCC(CC)CCCC)c1 (centres undefined)
activation [4]: -4.73%

N#CC(Cl)(Cl)Cl
activation [4]: -3.49% | outcome [5]: inactive

CN(C)c1ccc(N)cc1
Potency [6]: inactive | activation [4]: -5.02% | Potency [2]: inactive
